# Source: PubChem (National Center for Advancing Translational Sciences (NCATS))
# IL1B secr inh: inflammasome signaling inhibition, IL-1 beta readout; THP-1 LPS/ATP IL-1B secretion, AlphaLISA, 16 h; active compounds read low; activity change, % at 57.5 µM; 360,000 compounds, 4.7% hits; in the data active = activity change below about -50%; inconclusive = mostly about -30% to -49%
#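 THP-1 cells pretreated 1 hr with compounds (up to 57.5 uM final), then stimulated with LPS (250 ng/mL final) plus ATP (1.25 mM final); secreted IL-1B measured by AlphaLISA after 16 hr, decreased signal indicating inhibition.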
# RORg inh: ROR gamma (mouse) transcription inhibition; P51450; Drosophila S2 Gal4-RORgamma UAS-luciferase reporter, 20 h; Potency, µM (series often up to 53.6 µM), inactives show top-dose activity change, negative = inhibition, actives largely listed as inhibitors; 310,000 compounds, 5.4% hits; AID 2551; note: potency is the fitted concentration of half-maximal effect; nearly all actives have a fitted effect of over 60% in size
# Target sequence (P51450 whole entry, looked up, the tested form may be a part): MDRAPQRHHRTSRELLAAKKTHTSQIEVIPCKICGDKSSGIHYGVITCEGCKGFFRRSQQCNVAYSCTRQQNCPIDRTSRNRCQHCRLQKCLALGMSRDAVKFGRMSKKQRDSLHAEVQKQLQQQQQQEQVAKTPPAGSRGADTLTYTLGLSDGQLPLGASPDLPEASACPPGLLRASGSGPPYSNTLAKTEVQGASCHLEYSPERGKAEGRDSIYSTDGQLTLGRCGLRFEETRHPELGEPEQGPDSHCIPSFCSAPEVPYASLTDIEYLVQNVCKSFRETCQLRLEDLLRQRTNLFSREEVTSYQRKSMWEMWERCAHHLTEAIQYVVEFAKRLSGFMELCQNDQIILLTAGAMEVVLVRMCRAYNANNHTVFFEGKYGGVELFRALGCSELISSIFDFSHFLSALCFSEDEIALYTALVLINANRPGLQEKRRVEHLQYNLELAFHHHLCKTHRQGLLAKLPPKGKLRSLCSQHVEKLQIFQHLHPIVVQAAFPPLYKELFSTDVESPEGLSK
#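 Luciferase reporter read in Schneider cells carrying Gal4-RORγ (mouse) and UAS-Photinus luciferase; cells given compound 1 h before 700 uM copper sulfate induction, then incubated 20 h at ambient temperature.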
# VP16 counter: counter-screen for ROR gamma inhibitors: Gal4-VP16 reporter. Drosophila S2 Gal4-VP16 UAS-luciferase, luminescence, 20 h. Potency, µM (titrated, usually from 53.6 µM), without a hit: top-dose activity, negative = inhibition, actives largely listed as inhibitors. 310,000 compounds, 3.5% hits. AID 2546;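 note: Gal4-VP16 expression switched on by copper sulfate through the metallothionein promoter; potency is the fitted concentration of half-maximal effect; nearly all actives have a fitted effect of over 50% in size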
# LDHA block: inhibitors of human lactate dehydrogenase A; 480,000 compounds, 0.15% hits; P00338; purified LDHA, NADH/diaphorase-resazurin fluorescence; active compounds read low; activity change, % (values are at about 110 or 230 µM); in the data active = activity change below about -30%; inconclusive = mostly about -25% to -30%;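 note: plate controls were DMSO wells for no effect and wells without enzyme for full effect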
#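 Enzyme activity of human lactate dehydrogenase 5 (2 nM; 0.06 mM NADH, 0.2 mM pyruvate, 5 min, RT) is measured via a resazurin/diaphorase fluorescence readout of residual NADH.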
# TDP1 cell CPT: growth inhibition of DT40 Tdp1-/-;hTDP1 cells with camptothecin (screen for TDP1 inhibitors); chicken DT40 Tdp1-/-;hTDP1 cells + 20 nM CPT, ATP luminescence, 48 h; Potency, µM (titrated, usually from 46.2 µM), without a hit: at the top dose activity change, negative = growth inhibition, hits mostly inhibitors; 420,000 compounds, 12% hits; AID 686979; note: potency is the fitted concentration of half-maximal effect; nearly all actives have a fitted effect of over 55% in size
#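 Cell growth measured by CellTiter-Glo luminescence after a minimum 48 h, 37 C compound exposure with 20 nM CPT in Tdp1-knockout DT40 cells stably expressing hTDP1, seeded 400/well; qHTS titration format.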
# DT40 TDP1 no CPT: qHTS for Inhibitors of human tyrosyl-DNA phosphodiesterase 1 (TDP1): qHTS in cells in absence of CPT; 420,000 compounds, 15% hits; AID 686978, 2013; DT40 Tdp1-/- hTDP1 cells, no CPT, ATP luminescence, 48 h; Potency, µM (highest dose often 46.2 µM), without a hit: at the highest dose activity change, negative = growth inhibition, hits mostly inhibitors; note: potency is the fitted concentration of half-maximal effect; nearly all actives have a fitted effect of over 55% in size
#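 No-CPT arm: Tdp1-/-;hTDP1 DT40 cells (400/well) plus compounds, incubated ≥48 hr at 37 °C. Readout CellTiter-Glo luminescence.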
# * marks the source's active call; other numbers are inactive results; ? = inconclusive; . = no result given; [ ] = another dose, or the depositor's remark. This is a sample that favours compounds with a hit; in the whole collection about 18% have one here. Unless noted, calls come from the whole dose curve; as a rule, active = well fitted curve in the direction sought with a large enough effect; inconclusive = small, poorly fitted or top-dose-only effect, or another doubt; inactive = no such curve, though single readings can be large; an effect the other way counts as inactive or inconclusive. Unless noted, % is set by controls: 0 for no effect and ±100 for the full control effect.
SMILES,IL1B secr inh,RORg inh,VP16 counter,LDHA block,TDP1 cell CPT,DT40 TDP1 no CPT
Cc1c(CCNC(=O)c2ccc3c(c2)OCO3)sc2nc(-c3ccc(F)cc3)nn12,.,.,.,4.2,.,.
CCOC(=O)c1c(C)sc2c1N(C(=O)CN(CC)CC)c1ccccc1S2,-10.8,-11.7%,-5.0%,1.7,?,20.6µM*
C#CC(C)(CC)NC(=O)/C(=C/c1ccccc1)NC(=O)c1ccccc1 (stereo unspecified),.,.,.,5.9,.,.
Cc1cn([C@H]2C[C@H](F)[C@@H](CO)O2)c(=O)[nH]c1=O,.,.,.,.,6.68µM*,16.8µM*
COc1ccc(NS(=O)(=O)c2cc(-c3cnc(C)o3)ccc2C)cc1OC,.,.,.,6.7,.,.
Cc1cccc(OCc2nc(C)c(C(=O)Nc3cc(C)ccc3C)s2)c1,.,.,.,-35.3*,.,.
Cc1ccc(C(=O)[C@@H]2[C@@H]3CCCN3[C@]3(C(=O)Nc4c(Cl)cccc43)[C@@]23C(=O)Nc2ccccc23)cc1,.,.,.,0.9,.,.
O=C(CCc1ccccc1)Nc1ccc2c(c1)OCCO2,5.6,-15.2%,-23.0%,-1.0,-4.4%,?
COC(=O)c1ccc(COc2ccccc2/C=C2\CCc3cc(OC)ccc3C2=O)cc1,.,.,.,0.3,.,.
COc1cc(/C=C(/C#N)c2nc(-c3cc4ccccc4oc3=O)cs2)ccc1O,.,.,.,1.1,-1.6%,2.91µM*
CC(=O)N(C)C1=C(O)c2ccccc2C(=O)C1=O,25.1,5.4%,-13.4%,22.1,-17.0%,-1.1%
COc1ccc(NC(=O)Nc2ccc(C)cc2OC(F)F)cc1OC,-11.1,?,?,-2.3,?,20.6µM*
O=C(CN1C(=O)c2ccccc2S1(=O)=O)c1ccc2c(c1)OCCO2,-15.7,0.0251µM*,0.562µM*,-9.7,-13.7%,-6.2%
S=c1[nH]nc(C2CCCCC2)n1/N=C/c1ccccc1Cl,24.6,11.2µM*,?,-3.6,-3.1%,?
COc1ccc(NC(=O)C2Cc3c(-c4cccc(F)c4)ccnc3O2)cn1 (stereo unspecified),-15.7,.,.,-8.8,?,16.4µM*
C=CCN1C(=O)/C(=c2\sc3nc(=O)c(Cc4ccc(OC)c(OC)c4)nn3c2=O)c2ccccc21,-4.5,?,?,-1.7,?,?
Cc1ccc(C)c(NC(=O)c2sc(Cl)nc2C)c1,-58.1*,4.8%,8.1%,1.9,-2.1%,10.3%
COc1ccc(OC)c(S(=O)(=O)ON2C(=O)c3ccccc3C2=O)c1,-12.6,5.62µM*,7.94µM*,-3.9,2.31µM*,1.46µM*
COC(=O)C1=C(C)NC(C)=C(C(=O)OC)C1c1ccc(-c2cccc([N+](=O)[O-])c2)o1,?,0.1%,-2.5%,-1.2,?,?
Cc1cccc(NC(=S)NC(C)C(c2cccs2)N2CCN(C)CC2)c1C (stereo unspecified),-2.5,?,-8.9%,-1.3,-18.6%,-2.3%
CCCS(=O)(=O)N1CCCC1C(=O)NC1CCCCC1 (stereo unspecified),.,.,.,-0.6,.,.
CN(C)c1ccc(/C=C/c2ccc3cc(N(C)C)ccc3n2)cc1,.,.,.,.,12.6µM*,?
COc1cccc(CNC(=O)NNc2nc(C)cc(=O)[nH]2)c1,.,.,.,1.5,.,.
CCCn1c(=O)n(CC(=O)Nc2c(C)cccc2C)c(=O)c2c1nc(C)n2CCOC,.,.,.,9.7,.,.
COc1ccccc1NC(=O)Nc1ccc(C(=O)N2CCCCC2)cc1,?,4.8%,2.5%,-1.0,?,20.6µM*
COc1ccc(-n2c(SCCNCCO)nc3sc4c(c3c2=O)CCCC4)cc1,-75.2*,0.8%,-4.5%,-0.2,?,?
CC1CCC(=NNC(=O)c2cc(-c3ccc(Cl)cc3)nc3ccccc23)CC1 (stereo unspecified),.,.,.,-0.4,.,.
O=C(C1CCCCC1)N1CC(=O)N2CCc3ccccc3[C@@H]2C1,.,2.8%[16.9 µM],-1.0%[17 µM],.,.,.
CCCCCNC(=O)C(c1ccc(OC)cc1)n1c(=O)c(-c2ccco2)nc2ccccc21 (stereo unspecified),-0.2,.,.,2.0,16.4µM*,11.6µM*
